From PubChem BioAssay
Some of the results follow. Values without a mark were called inactive. Active and inactive are the calls of the source. Cut-off read from the data, not from the text of the source: active = inhibition above about 11%; inactive = the rest.

Assay: CHO cell viability loss – luminescence, single concentration, cytotoxicity control for TLR9-MyD88 binding inhibitor project (AID 588336)
Conditions: TLR9-MyD88 CHO cells cytotoxicity, at 4.98 µM, hits give high values

| SMILES | inhibition |
| --- | --- |
| O=C(COC(=O)c1c2c(nc3ccccc13)/C(=C\c1cccs1)CCC2)Nc1ccccc1Cl | -3.1% |
| NS(=O)(=O)c1ccc(NC(=O)COC(=O)c2c3c(nc4ccccc24)/C(=C\c2ccc4c(c2)OCO4)CCC3)cc1 | 0.35% |
| O=C(CCN1C(=O)c2ccccc2C1=O)NNC(=O)c1ccc(Cl)cc1Cl | 1.44% |
| CCOc1ccc(C2=CC(c3ccccc3)n3ncnc3N2)cc1 (centres undefined) | -1.28% |
| Cc1cccc(NC(=O)c2nc(S(=O)(=O)Cc3ccccc3)ncc2Cl)c1 | 97% (active) |
| O=[N+]([O-])c1ccc(N/N=C/c2ccccc2)cc1 | 3.89% |
| COC(=O)Cc1cc(=O)oc2c(C)c(O)ccc12 | -0.43% |
| Cc1cccc(CS(=O)(=O)c2ncc(Cl)c(C(=O)Nc3ccc(F)cc3)n2)c1 | 99.1% (active) |
| COc1ccc(OC)c(N=Cc2c(O)[nH]c3ccccc23)c1 | 19.8% (active) |
| COc1ccc(-c2nc3cnccn3c2NC2CCCCC2)cc1-c1cccc(Cl)c1 | -0.82% |
| Oc1ccc2ccc3cccc[n+]3c2c1 | 5.09% |
| COc1ccccc1CSc1ncc(-c2ccc([N+](=O)[O-])cc2)[nH]1 | 2.09% |
| C[N+](C)(C)CCNC(=O)c1cc[n+](Cc2ccccc2)c(/C=N/O)c1 | -0.18% |
| CS(=O)(=O)c1sc2nc(-c3ccccc3)cc(-c3ccccc3)c2c1N | -0.85% |
| O=C1C(Cl)=C(Oc2ccccc2)C(=O)c2ccccc21 | 96.2% (active) |
| COc1cc(C(=O)N2C(=O)c3cccc(N)c3C2=O)cc(OC)c1OC | 1.27% |
| COc1ccc(-c2cc(C(F)(F)F)nc(S(C)(=O)=O)n2)cc1OC | 85.2% (active) |
| CNC(=S)N/N=C/c1ccc(OCc2ccccc2)c(Br)c1 | 43.4% (active) |
| Cc1cc(C)nc(SCc2ccccc2C#N)n1 | 2.36% |
| COc1ccccc1/C=C/C(=O)OCC(=O)NC1CCCCCC1 | 0.37% |
| O=[N+]([O-])c1c(NCCO)cc(Sc2nc3ccccc3s2)c2nonc12 | 98.7% (active) |
| COc1ccc(-c2nn(-c3ccccc3)cc2/C=N/Nc2ccccn2)cc1OC | 4.63% |
| CC1(C)CC(=O)C(C2c3ccccc3S(=O)(=O)c3ccccc32)C(=O)C1 | 2.02% |
| Cc1cc2oc3ccc(NCCC4CCCN4C)cc3c(=O)c2cc1C (centres undefined) | 31% (active) |
